Rows were chosen to be rich in hits. Some 17% of all compounds tested hit in one or more screens of this group.
DT40 TDP1 no CPT – qHTS for Inhibitors of human tyrosyl-DNA phosphodiesterase 1 (TDP1): qHTS in cells in absence of CPT | DT40 Tdp1-/- hTDP1 cells, no CPT, ATP luminescence, 48 h | Potency, µM (series often up to 46.2 µM), inactives show at the highest dose activity change, negative = growth inhibition, actives largely listed as inhibitors | 420,000 tested, 15% active | AID 686978, 2013; also: % is scaled to controls: 0 for no effect and ±100 for the full control effect; nearly all actives have a fitted effect of over 55% in size
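Growth kinetics read by CellTiter-Glo luminescence after ≥48 hr at 37 °C. Cells: DT40 Tdp1-/- stably carrying human TDP1, 400 per well, compound exposure in the absence of CPT (DMSO vehicle).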
ClpP mod – qHTS Assay for Activators of ClpP. Potency, µM (top dose mostly 57.5 µM), for the others: at the highest dose activity change, negative = active. ATP-dependent Clp protease proteolytic subunit (Bacillus subtilis (strain 168)), P80244. 340,000 tested, 1.9% active. purified B. subtilis ClpP, FRET peptide cleavage, 20 min. AID 651965, 2013; active = well fitted falling curve with a large enough effect; inconclusive = small, poorly fitted or top-dose-only effect; inactive = no such curve, though single readings can be large or run the other way; also: the source files actives as falling curves though it sought activators and does not explain the sign; nearly all actives have a fitted effect of over 65% in size
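ClpP 10 microg/mL final, pH 8 Tris/KCl buffer with BSA, glycerol, Tween-20; compound pinned in; FRET-FV substrate; RT 20 min; Ex320/Em430; ΔFRET vs ADEP 5.8 microM, DMSO, no enzyme.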
TDP1 block – qHTS Assay for Inhibitors of Tyrosyl-DNA Phosphodiesterase (TDP1); AID 485290, 2010; recombinant TDP1, AlphaScreen DNA substrate cleavage; Tyrosyl-DNA phosphodiesterase 1 (Homo sapiens), Q9NUW8; Potency, µM (series often up to 130 µM), for inactives: top-dose activity change, negative = inhibition, most hits filed as inhibitors; 350,000 tested, 0.28% active; also: % is scaled to controls: 0 for no effect and ±100 for the full control effect; nearly all actives have a fitted effect of over 40% in size
Target sequence (Q9NUW8 whole entry, looked up): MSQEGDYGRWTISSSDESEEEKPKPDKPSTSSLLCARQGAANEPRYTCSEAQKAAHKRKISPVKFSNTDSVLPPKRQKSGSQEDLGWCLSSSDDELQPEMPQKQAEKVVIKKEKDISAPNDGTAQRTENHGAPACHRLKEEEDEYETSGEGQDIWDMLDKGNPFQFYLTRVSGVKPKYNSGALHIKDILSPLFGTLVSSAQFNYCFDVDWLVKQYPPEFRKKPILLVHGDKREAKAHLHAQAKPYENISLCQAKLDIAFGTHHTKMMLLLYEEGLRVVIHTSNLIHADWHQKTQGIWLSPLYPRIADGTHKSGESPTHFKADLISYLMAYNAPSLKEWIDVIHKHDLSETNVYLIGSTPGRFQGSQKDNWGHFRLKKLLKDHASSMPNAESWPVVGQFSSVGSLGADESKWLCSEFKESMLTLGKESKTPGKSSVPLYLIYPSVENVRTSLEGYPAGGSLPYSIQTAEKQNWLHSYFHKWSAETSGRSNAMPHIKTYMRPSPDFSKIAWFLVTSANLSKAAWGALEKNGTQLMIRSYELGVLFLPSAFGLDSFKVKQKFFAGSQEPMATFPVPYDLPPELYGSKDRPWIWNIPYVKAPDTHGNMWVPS
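Enzyme-compound mixtures sat 15 min at room temperature, followed by a 5 min reaction with 15 nM final substrate and 10 min with AlphaScreen beads. Recombinant human Tdp1 was used at 1 nM final.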
DT40 TDP1 CPT – qHTS for Inhibitors of human tyrosyl-DNA phosphodiesterase 1 (TDP1): qHTS in cells in presence of CPT. AID 686979, 2013. 420,000 tested, 12% active. Potency, µM (titrated, usually from 46.2 µM), inactives show top-dose activity change, negative = growth inhibition, hits mostly inhibitors. chicken DT40 Tdp1-/-;hTDP1 cells + 20 nM CPT, ATP luminescence, 48 h; also: % is scaled to controls: 0 for no effect and ±100 for the full control effect; nearly all actives have a fitted effect of over 55% in size
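Cell growth measured by CellTiter-Glo luminescence after a minimum 48 h, 37 C compound exposure with 20 nM CPT in Tdp1-knockout DT40 cells stably expressing hTDP1, seeded 400/well; qHTS titration format.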
* hit, by the source's call; ? = inconclusive; · = not tested or not shown; [ ] = remark or other dose. Unless noted, calls follow the shape of the dose curve; as a rule, active = well fitted curve in the direction sought with a large enough effect; inconclusive = small, poorly fitted or top-dose-only effect, or another doubt; inactive = no such curve, though single readings can be large; an effect the other way counts as inactive or inconclusive. Potency is read from the fitted curve at half-maximal effect.

SMILES	DT40 TDP1 no CPT	ClpP mod	TDP1 block	DT40 TDP1 CPT
O=C1c2ccccc2-n2c1nc1ccccc1c2=O	1.3µM*	-2.7%	9.3%	1.3µM*
O=C(CSc1nc2ccc(Cl)cc2[nH]1)NCc1ccco1	?	-1.8%	6.3%	-22.3%
Cc1ccc(C(=O)COc2ccc3ccc(=O)oc3c2)cc1	-3.6%	·	·	-16.8%
COc1cc2sc3ccc(-c4ccc5[nH]ccc5c4)cc3c(=O)c2cc1OC	5.8µM*	0.4%	·	5.8µM*
CCOc1ccc(NC(=S)N(CCCN2CCOCC2)Cc2cn(C)c3ccccc23)cc1	14.6µM*	-2.6%	-1.2%	?
COc1cc2c(=O)c(S(=O)(=O)c3ccccc3)cn(CC(=O)Nc3ccccc3C)c2cc1OC	0.5%	-27.2%	1.3%	-5.1%
COc1ccc(Nc2nc3ccc(C)cn3c(=O)c2/C=N/O)cc1	6.51µM*	·	-5.1%	5.8µM*
Cc1ccc(-c2ccc(C3C4C=CCC(C)C4C(=O)N3Cc3ccccc3)c(F)c2)cc1 (stereo not given)	·	·	5.0%	·
NC1=NC(c2ccc(Cl)cc2)N(c2ccc(S(N)(=O)=O)cc2)C(N)=N1 (stereo not given)	-5.1%	-0.6%	-1.3%	5.2%
COc1ccc2nc(NC(=O)c3ccccc3C(=O)O)sc2c1	2.5%	0.7%	·	-2.1%
Cc1noc(C)c1COc1cccc(C(=O)N2CCc3ccccc32)c1	?	·	5.1%	?
O=C(Oc1ccc(F)cc1C(=O)/C=C/c1cccs1)c1cccc([N+](=O)[O-])c1	0.366µM*	-0.1%	7.6%	0.164µM*
O=C(NCc1cc([N+](=O)[O-])ccc1O)c1cccc(NS(=O)(=O)c2ccccc2)c1	-0.4%	-0.8%	3.4%	-4.5%
Cc1ccc(S(=O)(=O)CCC(=O)c2cccc([N+](=O)[O-])c2)cc1	2.59µM*	-5.1%	5.9%	2.06µM*
Cc1cc(C)nc(CCNC(=O)CC2C(=O)NCCN2Cc2ccccc2)n1 (stereo not given)	-16.5%	·	7.2%	-11.7%
CC(CCN1C(Nc2ccccc2)=NC[C@@H]1C)c1ccccc1 (stereo not given in full)	11.6µM*	1.7%	·	23.1µM*
CN(CC(=O)Nc1ccc(Cl)cc1)C(=O)CN1C(=O)C2CCCCC2C1=O (stereo not given)	-23.7%	1.6%	·	-17.1%
CCNC(=O)NC(=O)C(C)Sc1nc2ccccc2n1CC(C)C (stereo not given)	16.4µM*	-1.2%	-1.0%	18.4µM*
CCCn1c(NCc2ccccc2NS(=O)(=O)c2ccc(C)cc2)nc2ccccc21	16.4µM*	0.6%	5.3%	?
CCCCN(C)c1c(C)nc2ccc(C(=O)Nc3cc(-c4ccccc4)ccc3OC)cn12	16.4µM*	-6.7%	·	13µM*
Cc1ccc2c(c1)[C@H]1[C@H](CO2)[C@H](c2ccccc2)[C@]2(C)C(=O)Nc3ccc(Cl)cc3C(=O)N12	14.6µM*	-15.7%	-0.4%	?
COc1ccccc1NS(=O)(=O)c1ccc(C)c(C(=O)N2CCN(c3ccc(O)cc3)CC2)c1	13µM*	2.8%	5.6%	14.6µM*
COc1ccc(CSc2ccc(S(=O)(=O)N3CCCC3)cn2)cc1F	16.4µM*	2.5%	·	23.1µM*
COC(=O)c1[nH]c2cccc(OC)c2c1NC(=O)CN1CCOCC1	-32.0%	17.8µM*	1.9%	-16.1%
O=C1CSC(c2ccc(F)cc2)N1c1nnc(C23CC4CC(CC(C4)C2)C3)s1 (stereo not given)	·	·	2.0%	·
SMILES	DT40 TDP1 no CPT	ClpP mod	TDP1 block	DT40 TDP1 CPT
CCCCC(=O)NC(=S)NNS(=O)(=O)c1ccccc1	-20.7%	-3.1%	5.6%	-27.4%
c1ccc2c(c1)-c1nc3ccccc3cc1C2N1CCCCC1 (stereo not given)	16.4µM*	0.9%	·	16.4µM*
CCN1CCN(C(=O)c2ccccc2N(Cc2ccccc2)S(=O)(=O)c2ccc(OC)cc2)CC1	?	-2.4%	0.0%	?
Cc1ccc(C)c(OCc2cc(C(=O)N3CC[C@@H]4CCCC[C@H]4C3)no2)c1	25.9µM*	-0.5%	-3.2%	?
Cc1ccc(Cn2c(C(=O)O)c(CNCCc3ccco3)c3ccc(C)cc32)cc1	-17.7%	-10.6%	12.8%	-23.5%
NC1CCN(c2nc3c(cc2F)c(=O)c(C(=O)O)cn3-c2ccc(F)cc2F)C1 (stereo not given)	8.2µM*	?	·	16.4µM*
COc1ccc(-c2nc3cc(C)c(Br)c(C)n3c2Cc2ccccc2C(F)(F)F)cc1OC	?	-2.1%	·	-29.3%
CN(C)CCCN=c1cc(-c2ccccc2)oc2ccc(Cl)cc12	?	-2.7%	7.4%	10.3µM*
CCC1CCCCN1C(=O)CCn1c(=O)oc2ccccc21 (stereo not given)	-2.1%	1.6%	·	10.1%
Oc1c(Br)cc(/C=N/n2c(-c3ccccc3)n[nH]c2=S)cc1Br	?	-0.8%	25.1µM*	-2.7%
CCOC(=O)N1CCc2c(sc(NCc3ccc(N(CC)CC)cc3)c2C(=O)Nc2cc(OC)ccc2OC)C1	?	2.5%	7.6%	?
O=C(CC1N=C2c3ccccc3N=C(SCC(=O)Nc3cccc(Cl)c3)N2C1=O)NCc1cccs1 (stereo not given)	23.1µM*	-6.1%	2.5%	?
Cc1cnc(CNc2ccnc(-c3ccc(N(C)C)cc3)n2)cn1	-14.6%	·	3.4%[56.1 µM]	-9.8%
CCn1c(NCc2ccccc2NS(=O)(=O)c2ccc(C)cc2)nc2ccccc21	18.4µM*	0.5%	0.0%	16.4µM*
O=C(NCCCc1ccccc1)c1nn(-c2ccccc2F)nc1CO	20.6µM*	-5.2%	2.3%	?
O=C(Nc1nccs1)[C@@H]1CC=C[C@@H]2CCN(C3CCCCC3)C(=O)[C@@H]21	2.9%	-2.2%	·	8.0%
O=[N+]([O-])c1ccc2nc(/C=C/c3ccc(Cl)cc3)[nH]c2c1	18.4µM*	-1.8%	3.9%	20.6µM*
CC(C)N1CCN(c2ccncc2S(=O)(=O)N2CCN(C)CC2)CC1	-2.7%	-0.2%	·	6.4%
COc1cc(NC(C)CCCN)c2nc(C)ccc2c1Oc1ccc(F)cc1 (stereo not given)	10.3µM*	-3.7%	·	25.9µM*
O=C(c1n[nH]c2ccccc12)N1CCN(S(=O)(=O)c2ccc(Cl)cc2)CC1	18.4µM*	3.0%	-0.6%	?
COc1cccc(NC(=O)CSc2nc(=O)n(Cc3ccncc3)c3c2CCC3)c1	-10.2%	-2.8%	0.0%	6.3%
CC1Cc2nc(SCC(=O)N3CCN(c4ccccc4)CC3)n(C)c(=O)c2S1 (stereo not given)	13µM*	0.0%	7.6%	?
COC(=O)c1[nH]c2cccc(OC)c2c1NC(=O)CN(C)CC1OCCO1	-8.5%	31.6µM*	0.0%	-10.5%
CN(C)CCNC(=O)c1cccc2c(-c3ccc(F)c(F)c3)coc12	?	-6.0%	·	?
CCOC(=O)c1c(C)[nH]c(C)c1S(=O)(=O)NCC(=O)Nc1ccc(CC)cc1	-20.4%	-0.5%	2.6%	-26.8%
CCOC(=O)c1cc(-c2cccc(C(F)(F)F)c2)nc2nc(SC)[nH]c(=O)c12	?	0.0%	5.4%	6.6%
Nc1nc(N)nc(-c2ccccc2-c2nc(N)nc(N)n2)n1	-11.1%	3.4%	-5.1%	1.2%
